# Measured values as given in PubChem BioAssay (NCATS).
# Inconclusive results are not listed. Where a call stands in place of a potency, no number is given. The source made the active and inactive calls. Calls follow the shape of the dose curve; as a rule, active = well fitted curve in the direction sought with a large enough effect; inconclusive = small, poorly fitted or top-dose-only effect, or another doubt; inactive = no such curve, though single readings can be large; an effect the other way counts as inactive or inconclusive.
# Columns and labels:
# [1] = biological target: Nuclear receptor subfamily 1 group I member 3 (Homo sapiens) (UniProt Q14994); assay: Primary qHTS for antagonist of constitutive androstane receptor (CAR) against the NCATS DSHEA and TCM libraries (AID 1794836);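 also: HepG2 cells stably expressing hCAR with CYP2B6 luciferase reporter stimulated by CITCO; series mostly up to about 40 µM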
# Summary of the method: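 Antagonist mode: CAR reporter luminescence (ONE-Glo) in HepG2-CYP2B6-hCAR cells stimulated with 48 uM CITCO (final) over 24 h at 37 C, compounds titrated; viability read first by CellTiter-Fluor fluorescence.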
# [2] = biological target: Metallo-beta-lactamase type 2 (Klebsiella pneumoniae) (UniProt C7C422); assay: qHTS to identify inhibitors of the New Delhi Metallo-beta-lactamase (NDM): assay validation screen against the NCATS LOPAC Collection (AID 1794843);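 also: nitrocefin turnover by NDM-1 measured as 485 nm absorbance at plateau; series mostly up to about 38 µM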
# Summary of the method: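 NDM-1 at 2 nM final in 50 mM HEPES pH 7.0, 1 uM ZnSO4, 0.01% Tween20, preincubated with LOPAC compounds pinned in DMSO; 50 uM nitrocefin (stock) added. Hydrolysis read as absorbance at 485 nm in the plateau phase.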
# [3] = biological target: Glutathione peroxidase 1 (Homo sapiens) (UniProt P07203); assay: Primary qHTS Assay for Inhibitors of Recombinant Selenoprotein Glutathione Peroxidase 1 (GPX1) (AID 1845191); conditions: outcome: dose series up to 48.8 µM; also: nearly all actives have a fitted effect of over 65% in size
# Summary of the method: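 10 nM GPX1 + cpd, 30 min RT; start w/ 1 mM GSH, 0.5 mM cumene hydroperoxide, 0.5 mM NADPH, 100 nM GR, 0.01% BSA; buffer 50 mM Tris-HCl pH 7.5, 2 mM EDTA, 150 mM NaCl; Fl 340/450, 0 & 15 min.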
# [4] = biological target: Phospholipid hydroperoxide glutathione peroxidase GPX4 (Homo sapiens) (UniProt P36969); assay: Primary qHTS Assay for Inhibitors of Recombinant Selenoprotein Glutathione Peroxidase 4 (GPX4) (AID 1845192); also: nearly all actives have a fitted effect of over 65% in size
# Summary of the method: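 NADPH consumption, followed by fluorescence at 340/450 nm between 0 and 15 min, reports GPX4 activity via coupled glutathione reductase (100 nM). Enzyme 200 nM was pre-exposed to compound 30 min; 0.5 mM cumene hydroperoxide and 1 mM GSH served as substrates.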
# Sequence of Phospholipid hydroperoxide glutathione peroxidase GPX4 (Homo sapiens) (P36969 whole entry, looked up): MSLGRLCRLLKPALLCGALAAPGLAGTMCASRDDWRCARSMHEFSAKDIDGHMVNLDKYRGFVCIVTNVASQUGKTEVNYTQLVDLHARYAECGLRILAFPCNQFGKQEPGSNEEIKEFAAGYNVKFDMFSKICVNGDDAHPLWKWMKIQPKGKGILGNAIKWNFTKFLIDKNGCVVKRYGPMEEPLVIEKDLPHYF
# Sequence of Glutathione peroxidase 1 (Homo sapiens) (P07203 whole entry, looked up): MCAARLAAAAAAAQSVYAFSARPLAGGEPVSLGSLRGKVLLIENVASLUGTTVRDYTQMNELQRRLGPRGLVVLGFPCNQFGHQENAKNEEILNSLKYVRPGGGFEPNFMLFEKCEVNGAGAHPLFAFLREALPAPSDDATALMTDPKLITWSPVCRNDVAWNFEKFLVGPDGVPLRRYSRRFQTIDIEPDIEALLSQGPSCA
# Sequence of Nuclear receptor subfamily 1 group I member 3 (Homo sapiens) (Q14994 whole entry, looked up): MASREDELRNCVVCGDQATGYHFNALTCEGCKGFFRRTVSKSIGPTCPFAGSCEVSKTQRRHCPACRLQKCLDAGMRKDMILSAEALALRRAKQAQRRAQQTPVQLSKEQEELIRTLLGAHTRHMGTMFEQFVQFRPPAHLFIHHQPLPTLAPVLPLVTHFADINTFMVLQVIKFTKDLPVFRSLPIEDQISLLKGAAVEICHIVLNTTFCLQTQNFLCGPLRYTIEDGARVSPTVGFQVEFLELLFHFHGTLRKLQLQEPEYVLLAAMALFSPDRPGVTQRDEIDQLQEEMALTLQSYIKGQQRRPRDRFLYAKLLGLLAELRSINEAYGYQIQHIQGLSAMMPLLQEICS
# Sequence of Metallo-beta-lactamase type 2 (Klebsiella pneumoniae) (C7C422 whole entry, looked up): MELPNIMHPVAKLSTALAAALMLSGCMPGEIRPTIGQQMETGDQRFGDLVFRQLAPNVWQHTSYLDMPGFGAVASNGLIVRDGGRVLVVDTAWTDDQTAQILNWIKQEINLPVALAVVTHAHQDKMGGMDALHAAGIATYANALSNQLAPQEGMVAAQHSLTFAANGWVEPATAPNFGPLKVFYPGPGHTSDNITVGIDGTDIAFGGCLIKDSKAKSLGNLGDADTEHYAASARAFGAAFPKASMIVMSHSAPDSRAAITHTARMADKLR
structure (smiles),measurement,setting,value
O=C1O[C@H]([C@@H](O)CO)C(O)=C1O,outcome,[1],inactive
COC(=O)C1=CCCN(C)C1,outcome,[2],inactive
same,outcome,[3],inactive
same,Potency,[4],inactive
CC#C[C@]1(O)CC[C@H]2[C@@H]3C[C@H](C)C4=CC(=O)CC[C@]4(C)[C@H]3CC[C@@]21C,outcome,[3],inactive
same,Potency,[4],inactive
C[N+]1(C)[C@@H]2CC[C@H]1CC(OC(=O)C(CO)c1ccccc1)C2 (stereo partly drawn),outcome,[3],inactive
same,Potency,[4],inactive
Cn1c(=O)c2c(ncn2C)n(C)c1=O,outcome,[1],inactive
C[C@@H]1C[C@@H]([C@H](O)CC2CC(=O)NC(=O)C2)C(=O)[C@@H](C)C1,outcome,[3],inactive
same,Potency,[4],inactive
COP(=O)(OC)C(O)C(Cl)(Cl)Cl (stereo not drawn),outcome,[3],inactive
same,Potency,[4],inactive
COP(=O)(OC)OC=C(Cl)Cl,outcome,[3],inactive
same,Potency,[4],inactive
Oc1ccc([C@H]2CNCc3c2ccc(O)c3O)cc1O,outcome,[3],inactive
same,Potency,[4],inactive
CC(C(O)c1ccccc1)N(C)C/C=C/c1ccccc1 (stereo not drawn),outcome,[3],inactive
same,Potency,[4],inactive
COP(=S)(OC)Oc1ccc(S(N)(=O)=O)cc1,outcome,[3],inactive
CC1COC2(c3ccccc3Cl)c3cc(Cl)ccc3NC(=O)CN12 (stereo not drawn),outcome,[3],inactive
same,Potency,[4],inactive
Nc1ccccc1C(=O)OCC(O)CO (stereo not drawn),outcome,[3],inactive
same,Potency,[4],inactive
Clc1ccc(CSC(Cn2ccnc2)c2ccc(Cl)cc2Cl)cc1 (stereo not drawn),outcome,[3],inactive
same,Potency,[4],inactive
COc1ccc(CN2CCNCC2)c(OC)c1OC,outcome,[3],inactive
same,Potency,[4],inactive
CCC(=O)O[C@H]1CC[C@H]2[C@@H]3CCC4=CC(=O)CC[C@]4(C)[C@H]3CC[C@]12C,outcome,[3],inactive
same,Potency,[4],inactive
C[C@@H]1CN(C2CCC(C#N)(c3ccc(F)cc3)CC2)CC[C@]1(C(=O)O)c1ccccc1 (stereo partly drawn),outcome,[3],inactive
same,Potency,[4],inactive
O=C1CN2CCOC2(c2ccccc2Cl)c2cc(Cl)ccc2N1 (stereo not drawn),outcome,[3],inactive
same,Potency,[4],inactive
O=C(NC(=O)c1c(F)cccc1F)Nc1cc(Cl)c(OC(F)(F)C(F)C(F)(F)F)cc1Cl (stereo not drawn),outcome,[3],inactive
same,Potency,[4],inactive
Cc1nnc2n1-c1sc(CCC(=O)N3CCOCC3)cc1C(c1ccccc1Cl)=NC2,outcome,[3],inactive
same,Potency,[4],inactive
N#Cc1nn(-c2c(Cl)cc(C(F)(F)F)cc2Cl)c(N)c1S(=O)C(F)(F)F (stereo not drawn),outcome,[3],inactive
same,Potency,[4],inactive
CC(Cc1ccccc1)NCc1ccccc1Cl (stereo not drawn),outcome,[3],inactive
same,Potency,[4],inactive
CCCCCCCCCCCC[N+](C)(C)CCOc1ccccc1,outcome,[3],inactive
same,Potency,[4],inactive
O=C(O)Cc1ccccc1,outcome,[3],inactive
same,Potency,[4],inactive
CC(C)C(Br)C(=O)NC(N)=O (stereo not drawn),outcome,[3],inactive
same,Potency,[4],inactive
CCCCCCCCC(=O)NCc1ccc(O)c(OC)c1,outcome,[3],inactive
same,Potency,[4],inactive
C[C@H](N)[C@H](O)c1ccc(O)c(O)c1,outcome,[3],inactive
same,Potency,[4],inactive
CCC1(c2cccc(O)c2)CCCCN(C)C1 (stereo not drawn),outcome,[3],inactive
same,Potency,[4],inactive
C[C@@H]1O[C@@H](O[C@@H]2C=C3CC[C@@H]4[C@H](CC[C@]5(C)[C@@H](c6ccc(=O)oc6)CC[C@]45O)[C@@]3(C)CC2)[C@H](O)[C@H](O)[C@H]1O,outcome,[3],inactive
same,Potency,[4],inactive
NC(=O)OCCCc1ccccc1,outcome,[3],inactive
same,Potency,[4],inactive
CNC(=O)Oc1cccc2ccccc12,outcome,[3],inactive
same,Potency,[4],inactive
O=C(CCCN1CCC(n2c(=O)[nH]c3ccccc32)CC1)c1ccc(F)cc1,outcome,[3],inactive
same,Potency,[4],inactive
CC(C)(O)C(Cl)(Cl)Cl,outcome,[3],inactive
same,Potency,[4],inactive
C=CCN1CC[C@]23CCCC[C@H]2[C@H]1Cc1ccc(O)cc13,outcome,[3],inactive
same,Potency,[4],inactive
Clc1ccc(CO/N=C(\Cn2ccnc2)c2ccc(Cl)cc2Cl)c(Cl)c1,outcome,[3],inactive
same,Potency,[4],inactive
